A word on the AC50: it is the concentration giving half of the maximal activity seen.

In all, about 16,000 compounds went through this assay and about 2,600 (16%) were called active. Another 20% or so got no clear call; they are omitted. These entries were drawn from the full list. A number with no mark means an inactive call. Calls come from the whole dose curve; as a rule, active = well fitted curve in the direction sought with a large enough effect; inconclusive = small, poorly fitted or top-dose-only effect, or effect the other way; inactive = no such curve, though single readings can be large or run the other way. Square brackets hold non-standard residues; d marks the D form. Peptide text beside a SMILES is read from it.
% is set by controls: 0 for no effect and ±100 for the full control effect.

The experiment deals with Cytochrome P450 2D6 (Homo sapiens) (UniProt P10635). The experiment in a line: Cytochrome panel assay with activity outcomes. As to conditions: recombinant CYP, pro-luciferin dealkylation, luminescence, p450-cyp2d6; series mostly up to 57.1 µM.
Sequence of Cytochrome P450 2D6 (Homo sapiens) (P10635 whole entry, looked up): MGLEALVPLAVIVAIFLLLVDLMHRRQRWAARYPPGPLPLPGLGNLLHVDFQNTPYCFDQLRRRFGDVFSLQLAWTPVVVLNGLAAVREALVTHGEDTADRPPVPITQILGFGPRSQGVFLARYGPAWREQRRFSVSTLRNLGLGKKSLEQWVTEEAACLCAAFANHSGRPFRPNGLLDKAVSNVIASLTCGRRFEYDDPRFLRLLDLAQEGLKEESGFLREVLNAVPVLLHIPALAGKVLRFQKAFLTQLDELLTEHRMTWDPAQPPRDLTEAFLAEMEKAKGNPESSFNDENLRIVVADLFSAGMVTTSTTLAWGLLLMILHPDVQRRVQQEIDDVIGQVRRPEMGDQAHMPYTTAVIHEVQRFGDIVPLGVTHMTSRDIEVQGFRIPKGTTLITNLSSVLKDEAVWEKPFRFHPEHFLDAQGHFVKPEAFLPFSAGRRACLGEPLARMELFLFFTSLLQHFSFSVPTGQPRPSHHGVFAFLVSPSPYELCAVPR
As for `CC1Cc2ccccc2N1C(=O)CCN1C(=O)C2C3C=CC(C3)C2C1=O` (stereo not given), the AC50 result was “inactive”. In the case of `CO[C@H]1COC(=O)[C@H]2CCCN2C(=O)[C@@H](C)COC(=O)C/C=C\[C@@H]1C`, the activity, negative = inhibition is 19.9% [at 11.4 µM].

As for `COc1cccc(Cn2c(=O)c(-c3cccs3)nc3cnc(Nc4cccc(OC)c4)nc32)c1`, the AC50 result is “inactive”. Same read-out and setting: next, `C/C(=N\NC(=O)c1ccc(Cl)cc1)c1cccc(NC(=O)C(C)C)c1`: “inactive”; `COc1ccc(CN2CN=C(Nc3nc4ccccc4s3)NC2)cc1`: 7.94 µM (active); `CCOC(=O)C1CCCN(C(=O)C2CCN(S(=O)(=O)N3CCC4(CC3)OCCO4)CC2)C1` (stereo not given): “inactive”. As to `COc1ccccc1CN1CCC2(CC1)CCN(C(=O)c1cccn1C)CC2`, the concentration at half-maximal activity (AC50) is 3.98 µM (active). The same measure, in the same setting: next, `CC1CCCC(n2c(=S)[nH]c3ccccc3c2=O)C1C` (stereo not given): “inactive”; `CCCCCCCCC(=O)N/N=C/c1ccccn1`: “inactive”. Same read-out and setting: next, `COc1ccc(NC(=O)N2CC[C@@]3(CCCN(C(=O)c4ccc(OC)cc4)C3)C2)cc1`: “inactive”.

For `COc1ccc(N(C(=O)COc2ccccc2OC)S(=O)(=O)c2ccc(C)cc2)cc1`, the AC50 entry was “inactive”. For the compound `C/C(=N\NC(=O)Cc1ccc(Cl)cc1)c1ccccn1`, the AC50 entry is “inactive”.

As to `O=C(O)Cc1cccnc1`, the activity, negative = inhibition was 16.4% [at 11.4 µM]. With `CC1=N[C@@](C)(COC(=O)[C@]2(C)N[C@](C)(CO)CO2)COC1=O`, the activity, negative = inhibition is 10% [at 11.4 µM].

For the compound `CC(C)[C@@H]1O[C@H](/C=C\c2ccccc2)OCC1(C)C`, the activity, negative = inhibition was -1.61% [at 11.4 µM]. Take `C[C@@H](CC(=O)O)[C@@H](N)C(=O)O`: the AC50 entry is “inactive”. Same read-out and setting: next, `Cc1nc2sccn2c(=O)c1Cl`: “inactive”; `C[N+](C)(C)CC(=O)O`: “inactive”; `COc1ccc2c(c1)c(CC(=O)OCC(=O)O)c(C)n2C(=O)c1ccc(Cl)cc1`: “inactive”. The same measure, in the same setting: next, `O=C(CCN1CCc2ccccc2C1)Nc1ccc(F)cc1`: 2.24 µM (active); `O=c1[nH][nH]c(C(F)(F)F)c1C=Nc1cccc(Cl)c1`: “inactive”; `COc1ccc(CNc2ncncc2-c2cccc(NS(C)(=O)=O)c2)c(OC)c1`: 25.1 µM (active). The same measure, in the same setting: next, `CCc1nnc(NC(=O)CSc2ncnc3c2cnn3-c2ccc(OC)cc2)s1`: “inactive”. For `CCc1cc2c(nc1CC)CCN(CC/C(C)=N/OCC[C@@H]1C=C[C@H](OC(C)=O)[C@H](COC(C)=O)O1)C2`, the activity, negative = inhibition was -5.93% [at 11.4 µM].

For `COc1cccc(/C=c2/s/c(=C(\C#N)C(=O)N3CCOCC3)n(-c3ccccc3)c2=O)c1`, the AC50 entry is “inactive”. Same read-out and setting: next, `COC(=O)N1CCC2(CCN(Cc3ccccc3OC)CC2)CC1`: 2 µM (active); `Cc1ccccc1C(=O)NNC(=O)c1ccoc1C`: “inactive”; `Cc1nn(C)c(Cl)c1NC(=O)OCc1ccc(F)cc1`: “inactive”.

Consider `CSc1nc(N)nc(-c2cccs2)c1C#N`, for which the AC50 entry was “inactive”. On the same count and under the same terms, next, `Cc1cc(OC(=O)c2ccc(Cl)cc2Cl)nc(C)n1`: “inactive”; `Cc1cnc(NC(=O)CSc2ccc(Cl)cc2)s1`: 3.98 µM (active). The same measure, in the same setting: next, `CC(C)(C(=O)c1cccnc1)c1cccnc1`: “inactive”; `C=CCNC(=O)c1ccc(Cn2c(=S)[nH]c3cc4c(cc3c2=O)OCO4)cc1`: “inactive”; `N#Cc1cccc(-c2nccc(-n3ccnc3)n2)c1`: 12.6 µM (active). The same measure, in the same setting: next, `Cc1ccc(NC(=O)Cn2nc([N+](=O)[O-])c(Br)c2C)cc1C`: “inactive”; `CCOc1ccc(NC(=O)c2oc3ccccc3c2NC(=O)CC)cc1`: “inactive”. With `CCOC(=O)N/N=C(/C)c1ccc([N+](=O)[O-])o1`, the AC50 result was “inactive”. Same read-out and setting: next, `Cc1cc(C)c(NC(=O)CSc2nnc(Cc3cccn3C)n2-c2ccc(F)cc2)c(C)c1`: “inactive”; `COc1ccccc1CNc1ccnc(-c2ccccc2Cl)n1`: 12.6 µM (active).

As for `CCN(CC)C(=O)C1=C(C)NC(=S)NC1c1cn(-c2ccccc2)nc1-c1ccc(Cl)cc1` (stereo not given), the AC50 result was “inactive”. Same read-out and setting: next, `CCCCCCCCC(=O)NCc1cc(OC)c(O)cc1I`: 7.94 µM (active); `CC(=O)Nc1ccc(C2=NN(CC#N)C(=O)SC2)cc1`: “inactive”. Still for that read-out and setting: next, `CC(C)CN1CCC2(CC1)CCN(C(=O)c1cccc(F)c1)CC2`: 5.01 µM (active); `CN(C)CCN1C(=O)C(O)=C(C(=O)c2cc3ccccc3o2)C1c1ccccn1` (stereo not given): “inactive”. For `Cc1cc(C)n(C(=O)c2cc3ccccc3c(=O)o2)n1`, the AC50 entry is “inactive”.

On to `N#C/C(=C\c1cc(Cl)cc(Cl)c1O)C(=O)NC1CCCCC1`, for which the AC50 entry is “inactive”.

In the case of `COc1cccc(-c2cc(C(F)(F)F)nc(N3CCCCC3)n2)c1`, the AC50 entry is “inactive”. Same read-out and setting: next, `Cc1cccc(C(=O)NCN2CCN(c3ccccc3C#N)CC2)c1`: “inactive”. On the same count and under the same terms, next, `CCNc1ncc2nc(-c3ccccc3)c(=O)n(CCOC)c2n1`: 3.16 µM (active).

Regarding `O=C(Nc1ccc(Cl)cc1)c1cnc(-c2ccccc2)nc1-c1ccccc1`, the AC50 entry was “inactive”. On the same count and under the same terms, next, `CC(C)OC(=O)c1cc2ccccc2oc1=O`: “inactive”. On the same count and under the same terms, next, `Cc1ccc2c(c1)/C(=N/OC(=O)c1ccc(F)cc1)CCS2`: “inactive”. With `CCn1c(C)cc(/C=C2\SC(=O)N(CC(=O)Nc3ccc(C)c(C)c3)C2=O)c1C`, the AC50 result is “inactive”. Turning to `CN1CCN(c2ncc3nc(-c4ccc(Cl)cc4)c(=O)n(C4CC4)c3n2)CC1`, the AC50 result is “inactive”. The same measure, in the same setting: next, `O=C(CCNC(=O)Cn1ccc2ccccc2c1=O)NCCCN1CCN(c2ccc(F)cc2)CC1`: 10 µM (active); `CC(C)C(NS(=O)(=O)c1cccc2nsnc12)C(=O)N1CCc2ccccc2C1` (stereo not given): “inactive”.

For the compound `Cc1ccc(OCCCC(=O)NCc2ccco2)cc1`, the AC50 result was “inactive”. Turning to `Oc1cc(O)cc(/C=C\c2ccc(O)c(O)c2)c1`, the AC50 entry was “inactive”. Same read-out and setting: next, `COc1ccc2nc(SCC(=O)Nc3ccc4c(c3)OCCO4)[nH]c2c1`: “inactive”; `COc1cccc(-c2nc(NCCc3c[nH]c4ccc(OC)cc34)c3ccccc3n2)c1`: 20 µM (active); `CN(Cc1ccco1)c1cc(-c2ccccc2Cl)ncn1`: “inactive”. With `Cc1cc(C(=O)Nc2c(C)n(C)n(-c3ccccc3)c2=O)c2ccccc2n1`, the AC50 result was “inactive”.

For `Cc1ccc(C(=O)C(OC(=O)COc2ccccc2C)c2ccccc2)cc1` (stereo not given), the AC50 entry was “inactive”. Same read-out and setting: next, `CCCCCCCC/C=C\CCCCCCCC(=O)N[C@@H](CO)Cc1ccc(O)cc1`: 0.126 µM (active); `O=S(=O)(Nc1ccc(Cc2ccncc2)cc1)c1ccc(Cl)c(Cl)c1`: 1 µM (active); `Nc1nc(Br)c2ccccc2c1-c1ccc(F)cc1`: “inactive”. The same measure, in the same setting: next, `Nc1c(-c2cccs2)cnn1-c1nc(-c2ccc(F)cc2)cs1`: “inactive”. Regarding `O=C(Cc1cccs1)N/N=C/C(Br)=C/c1ccccc1`, the AC50 entry was “inactive”. Still for that read-out and setting: next, `O=S(=O)(c1ccccc1)N1CCC2(CCCN(c3ncccn3)C2)CC1`: 12.6 µM (active); `CC(NC(=O)c1ccc(Cn2cc([N+](=O)[O-])cn2)o1)c1ccccc1` (stereo not given): “inactive”; `CC(=O)N[C@@H](C(=O)O)C(C)(C)SN=O`: “inactive”.

Consider `O=C(NCc1ccccc1)c1onc(CSc2ccc(F)cc2)c1C(=O)NCCCN1CCOCC1`, for which the AC50 was 10 µM (active). Still for that read-out and setting: next, `O=C(c1cnccn1)N1CCC2(CC1)CN(Cc1nccs1)C2`: “inactive”; `COc1ccc(-c2nc(-c3ccccc3)c(-c3cc([N+](=O)[O-])ccc3C)[nH]2)cc1O`: 28.2 µM (active). On the same count and under the same terms, next, `COc1cc2c(cc1OC)-c1cc(NCc3ccccn3)nc(=O)n1CC2`: “inactive”; `COc1ccc(-n2c(C)nn(C)c2=O)cc1`: “inactive”; `CCC(c1nnnn1CC1CCCO1)N(CCN1CCOCC1)Cc1cc2cc(C)ccc2[nH]c1=O` (stereo not given): “inactive”. With `CC(=O)N(C[C@@H](C)C(=O)O)c1c(I)cc(I)c(N)c1I`, the AC50 result is “inactive”.

For the compound `CC(=O)C[C@H](c1ccc([N+](=O)[O-])cc1)c1c(O)c2ccccc2oc1=O`, the AC50 entry was “inactive”. For the compound `COC(=O)CCSc1cc([N+](=O)[O-])cc2c1c(C1OCCS1)nn2-c1ccccc1` (stereo not given), the concentration at half-maximal activity (AC50) is 12.6 µM (active). Turning to `CCOC(=O)N/N=C/c1ccccc1F`, the AC50 result is “inactive”.

Regarding `CCc1cc2c(nc1CC)CCN(CC/C(C)=N/O[C@@H]1O[C@H](COC(C)=O)[C@H](OC(C)=O)[C@H](OC(C)=O)[C@H]1OC(C)=O)C2`, the half-maximal activity concentration (AC50) is 3.98 µM (active). For `C[C@@H](N1CCOCC1)[C@@](O)(c1ccccc1)c1ccccn1`, the activity, negative = inhibition was -15% [at 11.4 µM]. Consider `CCCCCCCCCCCCCCCC(=O)NC(C)C`, for which the AC50 result is “inactive”. On the same count and under the same terms, next, `CC(=O)[C@H]1CC[C@@H]2[C@H]3CC=C4C[C@@H](O)CC[C@]4(C)[C@H]3CC[C@]12C`: “inactive”. In the case of `C(=N/Nc1nnc2c(n1)[nH]c1ccccc12)/c1cccnc1`, the activity, negative = inhibition was -5% [at 11.4 µM]. `CCOC(=O)CCN1C(=O)[C@H]2[C@H]3[C@H](O)[C@H](O)C/C(=N/OC/C=C(\C)CCC=C(C)C)[C@H]3CC[C@@H]2C1=O`: the activity, negative = inhibition was 1.08% [at 11.4 µM]. The same measure, in the same setting: next, `NCC(=O)N[C@H](CO)C(=O)O` (H-Gly-[dS]-OH): 6.25% [at 11.4 µM]; `CO[C@H]1C[C@@H](O[C@@H]2[C@H](C)[C@H](O[C@@H]3O[C@@H](C)C[C@@H](N(C)C)[C@@H]3O)[C@H](C)C[C@]3(CO3)C(=O)[C@H](C)[C@H](O)[C@H](C)[C@H](C)OC(=O)[C@@H]2C)O[C@@H](C)[C@H]1O`: 8.23% [at 25.6 µM].

Regarding `O=c1c(-c2ccccc2)nc2cnc(N3CCOCC3)nc2n1C1CC1`, the AC50 result was “inactive”. On the same count and under the same terms, next, `COc1ccc(C(=O)Nc2ccc(F)cc2F)cc1OC`: “inactive”. On the same count and under the same terms, next, `O=C(Nc1nnc(CCS(=O)(=O)c2ccc(Br)cc2)s1)c1ccc([N+](=O)[O-])cc1`: “inactive”; `COc1ccc(NC(=O)N2CCCC3(CCN(C(=O)c4cccc(F)c4)CC3)C2)cc1`: “inactive”; `O=C(NCc1ccco1)c1cc(C(=O)C2CCCCC2)c[nH]1`: “inactive”.

With `COCCn1c(=O)c(-c2cccc(C#N)c2)nc2cnc(N3CCOCC3)nc21`, the AC50 entry was “inactive”. In the case of `COc1ccccc1N1CCN(c2nc(-c3ccccc3)cc(C(F)(F)F)n2)CC1`, the AC50 result was “inactive”. Regarding `CN(C)c1ccc(/C=C2/C(=O)Nc3ccccc32)cc1`, the AC50 entry was “inactive”. Same read-out and setting: next, `O=C1OC2CC3CC1CC(O)(C3)C2` (stereo not given): “inactive”. Still for that read-out and setting: next, `Cc1ccc(C(=O)C(OC(=O)CCC(=O)Nc2cccc(C)c2)c2ccccc2)cc1` (stereo not given): 28.2 µM (active); `CN(C)CC[C@H](c1ccc(Cl)cc1)c1ccccn1`: 31.6 µM (active).
